Among all 5,500 compounds or so, about 2,000 (36%) were called active. Inconclusive results (about 18%) are left out. Rule as the data show it: active = normalized growth mostly below about 0.91 (no sharp cut-off); inconclusive = no clear call, values can overlap the other calls; inactive = mostly above about 0.92. This is one part of the list.
Experiment: chemical genetic growth profiling, strain panel (AID 1159580);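 also: tested at 20 µM; growth read once vehicle control cultures reached saturation at 30 °C; 1 = growth at the plate median or of vehicle wells; lower values mean less growth of the strain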
Details: S. cerevisiae deletion strains, growth OD

Measured: normalized growth

C[C@]12CCC(=O)C=C1CCc1ccc(O)cc12
inactive: locus YBR021W, strain FUR4, active compounds read low 1.03 | locus YBR229C, strain ROT2, active compounds read low 1 | locus YCL029C, strain bik1, active compounds read low 0.992 | locus YDL035C, strain GPR1, active compounds read low 1.04 | locus YDL074C, strain BRE1, active compounds read low 1.04 | locus YDL101C, strain DUN1, active compounds read low 1.01 | locus YDL134C, strain PPH21, active compounds read low 1 | locus YDL185W, strain tfp1, active compounds read low 0.992 | locus YDL192W, strain arf1, active compounds read low 0.998 | locus YDR101C, strain arx1, active compounds read low 0.984 | locus YDR150W, strain NUM1, active compounds read low 1 | locus YDR162C, strain NBP2, active compounds read low 1.01 | locus YDR318W, strain mcm21, active compounds read low 0.986 | locus YDR388W, active compounds read low 0.991 | locus YDR502C, strain sam2, active compounds read low 0.968 | locus YEL061C, strain CIN8, active compounds read low 1 | locus YER110C, active compounds read low 0.982 | locus YER155C, strain BEM2, active compounds read low 0.996 | locus YER167W, strain BCK2, active compounds read low 1.02 | locus YGL078C, strain dbp3, active compounds read low 0.995 | locus YGL086W, strain mad1, active compounds read low 0.982 | locus YGL248W, strain PDE1, active compounds read low 0.996 | locus YGR078C, strain PAC10, active compounds read low 0.998 | locus YGR135W, strain pre9, active compounds read low 0.973 | locus YGR252W, strain gcn5, active compounds read low 0.961 | locus YHR030C, strain SLT2, active compounds read low 1.01 | locus YHR079C, strain IRE1 (second series), active compounds read low 0.989 | locus YHR094C, strain hxt1, active compounds read low 0.993 | locus YHR129C, strain ARP1, active compounds read low 1 | locus YHR200W, strain rpn10, active compounds read low 0.989 | locus YIL066C, strain RNR3, active compounds read low 1.02 | locus YIL073C, strain SPO22, active compounds read low 1.04 | locus YIL125W, strain kgd1, active compounds read low 0.987 | locus YIR030C, strain dcg1, active compounds read low 1.01 | locus YJL095W, strain BCK1, active compounds read low 1 | locus YJL134W, strain LCB3, active compounds read low 1.01 | locus YJL168C, strain set2, active compounds read low 0.987 | locus YJL187C, strain SWE1 (second series), active compounds read low 1 | locus YJR043C, strain POL32, active compounds read low 1.01 | locus YKL009W, strain mrt4, active compounds read low 1.03 | locus YKL068W, active compounds read low 0.991 | locus YKL085W, strain MDH1 (second series), active compounds read low 0.999 | locus YKL085W, strain MDH1, active compounds read low 0.999 | locus YKL190W, strain CNB1, active compounds read low 1.01 | locus YKR001C, strain vps1, active compounds read low 0.977 | locus YLR039C, strain RIC1, active compounds read low 1.06 | locus YLR058C, strain SHM2, active compounds read low 1.02 | locus YLR102C, strain apc9, active compounds read low 0.994 | locus YLR262C, strain YPT6, active compounds read low 1.07 | locus YLR268W, strain sec22, active compounds read low 0.98 | locus YLR342W, strain FKS1 (second series), active compounds read low 0.997 | locus YLR371W, strain rom2, active compounds read low 0.994 | locus YLR418C, strain cdc73, active compounds read low 0.982 | locus YML016C, strain PPZ1, active compounds read low 1.01 | locus YML032C, strain rad52, active compounds read low 0.982 | locus YML124C, strain tub3, active compounds read low 0.979 | locus YMR078C, strain ctf18, active compounds read low 0.987 | locus YMR223W, strain ubp8, active compounds read low 0.988 | locus YMR307W, strain GAS1, active compounds read low 1.04 | locus YNL067W, strain RPL9B, active compounds read low 0.999 | locus YNL233W, strain BNI4, active compounds read low 0.99 | locus YNL250W, strain rad50, active compounds read low 1.01 | locus YNL271C, strain bni1, active compounds read low 0.982 | locus YNL298W, strain CLA4, active compounds read low 0.987 | locus YNL307C, strain MCK1, active compounds read low 0.983 | locus YNR052C, strain pop2, active compounds read low 0.982 | locus YOL012C, strain htz1 1.09 | locus YOL147C, strain pex11, active compounds read low 0.994 | locus YOR061W, strain CKA2, active compounds read low 1.03 | locus YOR069W, strain VPS5, active compounds read low 1.01 | locus YOR136W, strain idh2, active compounds read low 0.97 | locus YOR144C, strain elg1, active compounds read low 0.985 | locus YOR184W, strain ser1, active compounds read low 1.03 | locus YOR316C, strain cot1, active compounds read low 0.99 | locus YPL241C, strain CIN2, active compounds read low 1 | locus YPR119W, strain clb2, active compounds read low 0.986 | locus YPR141C, strain kar3, active compounds read low 0.994 | locus YPR163C, strain tif3, active compounds read low 0.984 | locus YPR167C, strain met16, active compounds read low 0.987 | strain wtn01, active compounds read low 0.992

Reference: PubChem BioAssay AID1159580 (chemical genetic matrix, 2015)
